From PubChem BioAssay (NCI)
Several values for one entry are separate records, joined by “and”; a condition that tells them apart may be missing. Equal entries are not always repeated. This is part of a sample that, as a whole, favours compounds with a hit. Of some 79,000 tested, about 15% had one in any assay. Where a structure was tested more than once in an assay, its records may differ in their call. Activity calls are given as the source filed them. Rule as the data show it: active = growth inhibition above about 70%; inactive = the rest. Where a SMILES comes first, the peptide text is derived from it. [ ]: non-standard residue; d: D form. ξ: configuration not given here. ξV = CC(C)C(N)C(=O)O

Columns and labels:
[1] = NCI Yeast Anticancer Drug Screen. Data for the rad50 strain (AID 155);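 also: 0% = growth of vehicle-only cultures of the same strain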; conditions: S. cerevisiae rad50 strain growth inhibition, stronger effect = higher value
Summary of the method: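 A DNA repair-deficient yeast mutant serves as the test organism; compound-induced growth inhibition is calculated against vehicle-treated cells.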

[2] = NCI Yeast Anticancer Drug Screen. Data for the mec2-1 strain (AID 157); conditions: S. cerevisiae mec2-1 strain, stronger effect = higher value
Summary of the method: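 Mutant yeast (mec2-1) grown with compound; growth inhibition relative to vehicle control reported.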

[3] = NCI Yeast Anticancer Drug Screen. Data for the sgs1 mgt1 strain (AID 161);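 also: 0% = growth of cultures given vehicle only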; conditions: S. cerevisiae sgs1 mgt1 strain, stronger effect = higher value
Summary of the method: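 This yeast growth screen uses a strain with defined DNA-repair lesions; compound-treated growth is compared with vehicle-treated growth.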

[4] = NCI Yeast Anticancer Drug Screen. Data for the cln2 rad14 strain (AID 165);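 also: 0% = growth equal to vehicle treated cultures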; conditions: S. cerevisiae cln2 rad14 strain, stronger effect = higher value
Summary of the method: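 Readout is yeast growth inhibition versus vehicle-treated controls, using a strain with cln2 and rad14 alterations exposed to compound.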

[5] = NCI Yeast Anticancer Drug Screen. Data for the bub3 strain (AID 167); conditions: S. cerevisiae bub3 mutant strain, stronger effect = higher value
Summary of the method: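 Inhibition values come from growth of compound-treated mutant yeast normalised to vehicle-treated controls.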

[6] = NCI Yeast Anticancer Drug Screen. Data for the mlh1 rad18 strain (AID 175); conditions: S. cerevisiae mlh1 rad18 strain growth inhibition, stronger effect = higher value
Summary of the method: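 Genetically defined yeast (DNA repair-deficient) exposed to compounds; growth inhibition determined relative to vehicle.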

[7] = at 5.0 µM (retest, dose inferred, filed as 0.5)
[8] = at 50.0 µM (retest, dose inferred, filed as 5.0)

Measured: growth inhibition

Oc1ccccc1C=Nc1ccccc1N=Cc1ccccc1O
68% (inactive) and 96% (active): [1]; [8]
inactive: [1]; [7] -16% and -2% | [2]; [7] -34% and -4% | [3]; [7] -12% and -1% | [4]; [7] 7% and -12% | [4]; at 50.0 µM 59.5% and 8.6% | [5]; [7] 14% and -3% | [6]; [7] -17% and -4%
67.8% (inactive) and 91.3% (active): [3]; at 50.0 µM
67% (inactive) and 87.2% (active): [5]; at 50.0 µM
active: [1]; at 50.0 µM 85% and 81.4% | [2]; [8] 98% and 85% | [2]; at 50.0 µM 78.9% and 89% | [3]; [8] 76% and 91% | [6]; [8] 98% and 97% | [6]; at 50.0 µM 76.3% and 93%
39% (inactive) and 95% (active): [4]; [8]
52% (inactive) and 86% (active): [5]; [8]

CCCCCCCCCCCC[N+](C)(C)Cc1ccccc1
57% (inactive) and 92% (active): [5]; [7]
58% (inactive) and 95% (active): [1]; [7]
56% (inactive) and 88% (active): [4]; [7]
active: [1]; [8] 99% and 98% | [1]; at 50.0 µM 85.7% and 97.7% | [2]; [7] 75% and 93% | [2]; [8] 100% and 98% | [2]; at 50.0 µM 99.8% and 98.3% | [3]; [7] 91% and 99% | [3]; [8] 100% and 98% | [3]; at 50.0 µM 98% and 99.4% | [4]; [8] 99% and 97% | [4]; at 50.0 µM 99.4% and 98% | [5]; [8] 100% and 98% | [5]; at 50.0 µM 99.5% and 99.3% | [6]; [7] 81% and 96% | [6]; [8] 99% and 98% | [6]; at 50.0 µM 99.7% and 98.5%

CCCCC(O)CC (stereo unspecified)
inactive: [1]; [7] -6% | [1]; [8] 0% | [1]; at 50.0 µM -10% and 9.8% | [2]; [7] -8% | [2]; [8] -3% | [2]; at 50.0 µM -42.2% and 12.4% | [3]; [7] -2% | [3]; [8] 1% | [3]; at 50.0 µM 11.6% and 27.9% | [4]; [7] -3% | [4]; [8] -1% | [4]; at 50.0 µM 4.65% and 48.2% | [5]; [7] -6% | [5]; [8] 0% | [5]; at 50.0 µM -5.95% and 1.55% | [6]; [7] -4% | [6]; [8] 0% | [6]; at 50.0 µM 0.4% and -1.7%

Nc1nc(Cl)cc(NCCCCCCCCCCNc2cc(Cl)nc(N)n2)n1
inactive: [1]; [7] -4% | [1]; at 50.0 µM 28.9% | [2]; [7] 3% | [2]; at 50.0 µM 19.1% | [3]; [7] -1% | [3]; at 50.0 µM 0.05% | [4]; [7] 10% | [4]; at 50.0 µM 52.1% | [5]; [7] -7% | [5]; at 50.0 µM 18.8% | [6]; [7] 14% | [6]; at 50.0 µM 33%
active: [1]; [8] 96% | [2]; [8] 100% | [3]; [8] 100% | [4]; [8] 99% | [5]; [8] 99% | [6]; [8] 99%

COc1ccc(/C=C2\C=Nc3ccccc32)cc1
inactive: [1]; [7] 12% | [1]; [8] -10% | [1]; at 50.0 µM 12.7% | [2]; [7] -3% | [2]; [8] 10% | [2]; at 50.0 µM -5.7% | [3]; [7] 0% | [3]; [8] -3% | [3]; at 50.0 µM 17.9% | [4]; [7] 28% | [4]; [8] 25% | [4]; at 50.0 µM 10.4% | [5]; [7] 18% | [5]; [8] 30% | [5]; at 50.0 µM 33.7% | [6]; [7] 12% | [6]; [8] 11% | [6]; at 50.0 µM 4.55%

O=C(OC(=Nc1ccccc1)N(c1ccccc1)c1ccccc1)c1ccccc1
inactive: [1]; [7] 5% | [1]; [8] 27% | [1]; at 50.0 µM 13% and 20.9% | [2]; [7] 5% | [2]; [8] 8% | [2]; at 50.0 µM 3.75% and 12.8% | [3]; [7] -7% | [3]; [8] 40% | [3]; at 50.0 µM 12.7% and -15.7% | [4]; [7] 5% | [4]; [8] 21% | [4]; at 50.0 µM 17.8% and -2.05% | [5]; [7] 17% | [5]; [8] 34% | [5]; at 50.0 µM 5.4% and -0.45% | [6]; [7] 9% | [6]; [8] 20% | [6]; at 50.0 µM 1.95% and 12.6%

O=C(CCN1CCN2c3ccccc3CCC2C1)c1ccc(F)cc1 (stereo unspecified)
98.5% (active) and 45% (inactive): [6]; at 50.0 µM
64% (inactive) and 98% (active): [4]; [8]
91.5% (active) and 43.5% (inactive): [2]; at 50.0 µM
82% (active) and 40% (inactive): [6]; [7]
inactive: [1]; [7] 51% and 17% | [2]; [7] 63% and 22% | [4]; [7] 65% and -5%
74% (active) and -2% (inactive): [3]; [7]
active: [1]; [8] 86% and 98% | [1]; at 50.0 µM 95.7% and 83.2% | [2]; [8] 88% and 97% | [3]; [8] 96% and 100% | [3]; at 50.0 µM 97.2% and 89.7% | [6]; [8] 96% and 99%
93.5% (active) and 22.4% (inactive): [4]; at 50.0 µM

CC(C)C(NC(=O)CN)C(=O)O (stereo unspecified) (H-Gly-[ξV]-OH)
inactive: [1]; [7] -165% | [1]; [8] -152% | [1]; at 50.0 µM -7.85% and -10.2% and -15.5% | [2]; [7] -46% | [2]; [8] -52% | [2]; at 50.0 µM 3.95% and -7.6% and -21.6% | [3]; [7] -62% | [3]; [8] -64% | [3]; at 50.0 µM -0.15% and -21.6% and -5.05% | [4]; [7] -59% | [4]; [8] -60% | [4]; at 50.0 µM 35.5% and 5.7% and -2.4% | [5]; [7] -75% | [5]; [8] -79% | [5]; at 50.0 µM -31.8% and -8.25% and -5.15% | [6]; [7] -146% | [6]; [8] -116% | [6]; at 50.0 µM 16.8% and -21.9% and -0.65%

O=C(CC1=Nc2nnc(CCCCCCCc3nnc4n3C(=O)C(CC(=O)c3ccc5ccccc5c3)=N4)n2C1=O)c1ccc2ccccc2c1
active: [1]; [8] 85% | [2]; [8] 92% | [3]; [8] 93% | [4]; [8] 85% | [4]; at 50.0 µM 82.1%
inactive: [1]; [7] 1% | [1]; at 50.0 µM 17.9% | [2]; [7] 1% | [2]; at 50.0 µM 9.85% | [3]; [7] -2% | [3]; at 50.0 µM 18.4% | [4]; [7] 6% | [6]; [7] 3% | [6]; [8] 37% | [6]; at 50.0 µM 26.9%

Cn1c2ccccc2c(=O)c2ccccc21
-16.6% (inactive) and 82% (active): [1]; at 50.0 µM
inactive: [1]; [7] 4% | [1]; [8] 38% | [2]; [7] 23% | [2]; [8] 9% | [2]; at 50.0 µM -18.9% and 13.4% | [3]; [7] -5% | [3]; [8] 9% | [3]; at 50.0 µM -17.4% and 18.6% | [4]; [7] -4% | [4]; [8] -2% | [4]; at 50.0 µM -11.3% and -35.4% | [5]; [7] -9% | [5]; [8] 1% | [5]; at 50.0 µM 14.2% and 3.6% | [6]; [7] -1% | [6]; [8] 20% | [6]; at 50.0 µM -28.4% and 31.8%

CCCCCCCCCCCC(=O)CN1CCOCC1
inactive: [1]; [7] 34% | [2]; [7] 25% | [3]; [7] 47% | [3]; at 50.0 µM 61.9% | [4]; [7] 39% | [6]; [7] 31%
active: [1]; [8] 99% | [1]; at 50.0 µM 98.9% | [2]; [8] 100% | [2]; at 50.0 µM 99.8% | [3]; [8] 99% | [4]; [8] 99% | [4]; at 50.0 µM 97.8% | [5]; [7] 87% | [5]; [8] 99% | [5]; at 50.0 µM 99.7% | [6]; [8] 99% | [6]; at 50.0 µM 99.2%

CC(C)(C)OC(=O)NOc1ccc([N+](=O)[O-])cc1[N+](=O)[O-]
active: [1]; [8] 99% | [1]; at 50.0 µM 98.7% and 99.5% | [2]; [8] 100% | [2]; at 50.0 µM 99.5% and 99.7% | [3]; [8] 100% | [3]; at 50.0 µM 99.5% | [4]; [8] 99% | [4]; at 50.0 µM 97.2% and 99.5% | [5]; [8] 99% | [5]; at 50.0 µM 99.2% and 99.5% | [6]; [8] 97% | [6]; at 50.0 µM 99.2% and 99.7%
inactive: [1]; [7] 22% | [2]; [7] 4% | [3]; [7] 38% | [4]; [7] 8% | [5]; [7] 9% | [6]; [7] 68%

Clc1ccc2c(c1)[nH]c1c2nc2ccccn21
15.2% (inactive) and 79.2% (active): [5]; at 50.0 µM
62.9% (inactive) and 83.2% (active): [1]; at 50.0 µM
-14.4% (inactive) and 80.4% (active): [6]; at 50.0 µM
inactive: [1]; [7] 21% | [2]; [7] 19% | [2]; at 50.0 µM -11.3% and 67.4% | [3]; [7] 50% | [4]; [7] 47% | [5]; [7] 36% | [6]; [7] 11%
19.4% (inactive) and 85.7% (active): [3]; at 50.0 µM
active: [1]; [8] 95% | [2]; [8] 98% | [3]; [8] 95% | [4]; [8] 95% | [5]; [8] 97% | [6]; [8] 98%
25.2% (inactive) and 77.5% (active): [4]; at 50.0 µM

O=C1NC(=O)c2cc([N+](=O)[O-])ccc21
inactive: [1]; [7] -9% | [1]; [8] 12% | [1]; at 50.0 µM 6.65% and 0.9% | [2]; [7] 0% | [2]; [8] 4% | [2]; at 50.0 µM -21.9% and 3.5% | [3]; [7] -2% | [3]; [8] 8% | [3]; at 50.0 µM 5.35% and 17% | [4]; [7] -5% | [4]; [8] -5% | [4]; at 50.0 µM -1.95% and 55% | [5]; [7] 0% | [5]; [8] 13% | [5]; at 50.0 µM -0.35% and 34.4% | [6]; [7] -4% | [6]; [8] 12% | [6]; at 50.0 µM 11.3% and -14.6%
